Results as given in PubChem BioAssay (NCATS).
Inconclusive results are not listed. Activity calls are given as the source filed them. The call rests on the fitted dose curve; in most records, active means well fitted curve in the direction sought with a large enough effect; inconclusive means small, poorly fitted or top-dose-only effect, or another doubt; inactive means no such curve, though single readings can be large; an effect the other way counts as inactive or inconclusive.

What was measured:
[1] = target: ATP-dependent 6-phosphofructokinase (Trypanosoma brucei brucei) (UniProt O15648); assay: qHTS Assay to Find Inhibitors of T. brucei phosphofructokinase: hit validation (AID 492961);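 further: luminescence reports ADP formed as PFK phosphorylates fructose-6-phosphate with ATP; on the % scale 0 is the no-effect control and ±100 the full control effect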
Sequence of ATP-dependent 6-phosphofructokinase (Trypanosoma brucei brucei) (O15648 whole entry, looked up): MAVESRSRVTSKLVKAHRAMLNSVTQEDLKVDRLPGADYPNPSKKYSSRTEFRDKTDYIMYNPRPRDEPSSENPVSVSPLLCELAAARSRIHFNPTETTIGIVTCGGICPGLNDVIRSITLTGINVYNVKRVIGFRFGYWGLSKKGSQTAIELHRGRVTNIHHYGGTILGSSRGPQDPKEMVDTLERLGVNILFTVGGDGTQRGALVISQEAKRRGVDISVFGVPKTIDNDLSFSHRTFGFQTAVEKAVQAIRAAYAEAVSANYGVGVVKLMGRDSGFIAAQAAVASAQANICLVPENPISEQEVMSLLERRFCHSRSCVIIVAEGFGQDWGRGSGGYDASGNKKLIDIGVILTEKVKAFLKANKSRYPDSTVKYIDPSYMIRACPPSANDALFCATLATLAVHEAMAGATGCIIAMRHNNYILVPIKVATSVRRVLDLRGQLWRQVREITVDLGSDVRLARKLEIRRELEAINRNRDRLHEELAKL
Method in brief: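 In this biochemical qHTS validation, titrated compounds were tested against 1.25 nM PFK with 0.1 mM ATP and 0.5 mM F6P. Percent activity came from controls lacking or containing enzyme.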

[2] = qHTS profiling for inhibitors of Plasmodium falciparum proliferation (AID 504749);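 further: 0% = DMSO vehicle and full inhibition = artemisinin control; nearly all actives have a fitted effect of over 60% in size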; details: P. falciparum in erythrocytes, SYBR Green DNA, 72 h, at 28.7 µM (top of the series)
Method in brief: (§1)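 Infected RBCs, 0.3% parasitemia/2.5% Hct final; cpd 72 h, 37 C, 5% CO2; lysis buffer with saponin/triton/SYBR Green I, o/n RT dark; FI 485/535; norm. to artemisinin (0.29 uM) and DMSO.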

3D7 = assay: as above; details: P. falciparum in erythrocytes, SYBR Green DNA, 72 h; series mostly up to 28.7 µM
Method in brief: as §1

ATS189 = assay: as above; details: P. falciparum in erythrocytes, SYBR Green DNA, 72 h; series mostly up to 28.7 µM
Method in brief: as §1

CP185 = assay: as above; details: P. falciparum in erythrocytes, SYBR Green DNA, 72 h; series mostly up to 28.7 µM
Method in brief: as §1

CP191 = assay: as above; details: P. falciparum in erythrocytes, SYBR Green DNA, 72 h; series mostly up to 28.7 µM
Method in brief: as §1

CP192 = assay: as above; details: P. falciparum in erythrocytes, SYBR Green DNA, 72 h; series mostly up to 28.7 µM
Method in brief: as §1

CP194 = assay: as above; details: P. falciparum in erythrocytes, SYBR Green DNA, 72 h; series mostly up to 28.7 µM
Method in brief: as §1

CP211 = assay: as above; details: P. falciparum in erythrocytes, SYBR Green DNA, 72 h; series mostly up to 28.7 µM
Method in brief: as §1

CP217 = assay: as above; details: P. falciparum in erythrocytes, SYBR Green DNA, 72 h; series mostly up to 28.7 µM
Method in brief: as §1

CP238 = assay: as above; details: P. falciparum in erythrocytes, SYBR Green DNA, 72 h; series mostly up to 28.7 µM
Method in brief: as §1

CP252 = assay: as above; details: P. falciparum in erythrocytes, SYBR Green DNA, 72 h; series mostly up to 28.7 µM
Method in brief: as §1

CP262 = assay: as above; details: P. falciparum in erythrocytes, SYBR Green DNA, 72 h; series mostly up to 28.7 µM
Method in brief: as §1

CP265 = assay: as above; details: P. falciparum in erythrocytes, SYBR Green DNA, 72 h; series mostly up to 28.7 µM
Method in brief: as §1

CP269 = assay: as above; details: P. falciparum in erythrocytes, SYBR Green DNA, 72 h; series mostly up to 28.7 µM
Method in brief: as §1

CP286 = assay: as above; details: P. falciparum in erythrocytes, SYBR Green DNA, 72 h; series mostly up to 28.7 µM
Method in brief: as §1

CP329 = assay: as above; details: P. falciparum in erythrocytes, SYBR Green DNA, 72 h; series mostly up to 28.7 µM
Method in brief: as §1

Dd2 = assay: as above; details: P. falciparum in erythrocytes, SYBR Green DNA, 72 h; series mostly up to 28.7 µM
Method in brief: as §1

ECU = assay: as above; details: P. falciparum in erythrocytes, SYBR Green DNA, 72 h; series mostly up to 28.7 µM
Method in brief: as §1

FAB9 = assay: as above; details: P. falciparum in erythrocytes, SYBR Green DNA, 72 h; series mostly up to 28.7 µM
Method in brief: as §1

OCC(CO)NC1C[C@](O)(CO)[C@@H](O)[C@H](O)[C@H]1O (stereo partly drawn)
inactive: Potency [1] | activity, negative = inhibition ([2]; parasite line A) 8.78% | activity, negative = inhibition ([2]; parasite line B) 9.25% | Potency (3D7) | Potency (ATS189) | Potency (CP185) | Potency (CP191) | Potency (CP192) | Potency (CP194) | Potency (CP211) | Potency (CP217) | Potency (CP238) | Potency (CP252) | Potency (CP262) | Potency (CP265) | Potency (CP269) | Potency (CP286) | Potency (CP329) | Potency (Dd2) | Potency (ECU) | Potency (FAB9)

CCCCC(=O)O[C@]1(C(=O)CO)CCC2C3CCC4=CC(=O)CCC4(C)C3C(O)CC21C (stereo partly drawn)
inactive: Potency [1] | activity, negative = inhibition ([2]; parasite line A) -2.08% | activity, negative = inhibition ([2]; parasite line B) -4.71% | Potency (3D7) | Potency (ATS189) | Potency (CP185) | Potency (CP191) | Potency (CP192) | Potency (CP194) | Potency (CP211) | Potency (CP217) | Potency (CP238) | Potency (CP252) | Potency (CP262) | Potency (CP265) | Potency (CP269) | Potency (CP286) | Potency (CP329) | Potency (ECU) | Potency (FAB9)

CC1(C(=O)O)CCC2(C)CCC3(C)C(=CC(=O)C4C5(C)CCC(O)C(C)(C)C5CCC43C)C2C1 (stereo not drawn)
inactive: Potency [1] | activity, negative = inhibition ([2]; parasite line A) 8.05% | activity, negative = inhibition ([2]; parasite line B) 1.81% | Potency (3D7) | Potency (ATS189) | Potency (CP185) | Potency (CP191) | Potency (CP192) | Potency (CP194) | Potency (CP211) | Potency (CP217) | Potency (CP238) | Potency (CP252) | Potency (CP262) | Potency (CP265) | Potency (CP269) | Potency (CP286) | Potency (CP329) | Potency (Dd2) | Potency (ECU) | Potency (FAB9)

C/C(=C(/CCO)SS/C(CCO)=C(\C)N(C=O)Cc1cnc(C)nc1N)N(C=O)Cc1cnc(C)nc1N
inactive: Potency [1] | activity, negative = inhibition ([2]; parasite line A) -6.53% | activity, negative = inhibition ([2]; parasite line B) -3.11% | Potency (3D7) | Potency (ATS189) | Potency (CP185) | Potency (CP191) | Potency (CP192) | Potency (CP194) | Potency (CP211) | Potency (CP217) | Potency (CP238) | Potency (CP252) | Potency (CP262) | Potency (CP265) | Potency (CP269) | Potency (CP286) | Potency (CP329) | Potency (Dd2) | Potency (ECU) | Potency (FAB9)

OCC1OC(O)C(O)C(O)C1O (stereo not drawn)
inactive: Potency [1] | activity, negative = inhibition ([2]; parasite line A) -3.4% | activity, negative = inhibition ([2]; parasite line B) 8.64% | Potency (3D7) | Potency (ATS189) | Potency (CP185) | Potency (CP191) | Potency (CP192) | Potency (CP194) | Potency (CP211) | Potency (CP217) | Potency (CP238) | Potency (CP252) | Potency (CP262) | Potency (CP265) | Potency (CP286) | Potency (CP329) | Potency (Dd2) | Potency (ECU) | Potency (FAB9)
